Results taken from PubChem BioAssay AID1159580 (chemical genetic matrix, 2015).
Screen size: about 5,500 compounds; about 2,000 (36%) were called active. Roughly 18% stayed inconclusive and do not appear here. No stated cut-off is given here; in the data, active means normalized growth mostly below about 0.91 (no sharp cut-off); inconclusive means no clear call, values can overlap the other calls; inactive means mostly above about 0.92. The list shows a part of the results.

Test: chemical genetic growth profiling, strain panel (AID 1159580);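 further: tested at 20 µM; growth read once vehicle control cultures reached saturation at 30 °C; 1 = growth at the plate median or of vehicle wells; lower values mean less growth of the strain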
Settings: growth OD

Measured: normalized growth

CC(=O)Nc1ccccc1
inactive: S. cerevisiae deletion strains, locus YJR066W, strain TOR1, active compounds read low 0.911 | S. cerevisiae deletion strains, locus YJR075W, strain HOC1, active compounds read low 0.99 | S. cerevisiae deletion strains, locus YKL009W, strain mrt4, active compounds read low 0.97 | S. cerevisiae deletion strains, locus YKL068W, active compounds read low 0.99 | S. cerevisiae deletion strains, locus YKL085W, strain MDH1 (second series), active compounds read low 0.977 | S. cerevisiae deletion strains, locus YKL085W, strain MDH1, active compounds read low 0.977 | S. cerevisiae deletion strains, locus YKL160W, strain elf1, active compounds read low 0.985 | S. cerevisiae deletion strains, locus YKL190W, strain CNB1, active compounds read low 0.973 | S. cerevisiae deletion strains, locus YKR001C, strain vps1, active compounds read low 0.98 | S. cerevisiae deletion strains, locus YKR026C, strain gcn3, active compounds read low 0.927 | S. cerevisiae deletion strains, locus YKR091W, strain srl3, active compounds read low 0.95 | S. cerevisiae deletion strains, locus YLL001W, strain dnm1, active compounds read low 0.979 | S. cerevisiae deletion strains, locus YLL026W, active compounds read low 0.972 | S. cerevisiae deletion strains, locus YLL041C, strain sdh2, active compounds read low 0.985 | S. cerevisiae deletion strains, locus YLR027C, strain aat2, active compounds read low 0.961 | S. cerevisiae deletion strains, locus YLR039C, strain RIC1, active compounds read low 0.966 | S. cerevisiae deletion strains, locus YLR058C, strain SHM2, active compounds read low 0.972 | S. cerevisiae deletion strains, locus YLR102C, strain apc9, active compounds read low 0.983 | S. cerevisiae deletion strains, locus YLR113W, strain HOG1, active compounds read low 0.959 | S. cerevisiae deletion strains, locus YLR221C, strain rsa3, active compounds read low 0.967 | S. cerevisiae deletion strains, locus YLR258W, strain gsy2, active compounds read low 0.98 | S. cerevisiae deletion strains, locus YLR262C, strain YPT6 (second series), active compounds read low 0.976 | S. cerevisiae deletion strains, locus YLR262C, strain YPT6, active compounds read low 0.941 | S. cerevisiae deletion strains, locus YLR268W, strain sec22, active compounds read low 0.99 | S. cerevisiae deletion strains, locus YLR320W, strain mms22, active compounds read low 0.964 | S. cerevisiae deletion strains, locus YLR330W, strain CHS5, active compounds read low 0.996 | S. cerevisiae deletion strains, locus YLR342W, strain FKS1 (second series), active compounds read low 1.07 | S. cerevisiae deletion strains, locus YLR342W, strain FKS1, active compounds read low 0.954 | S. cerevisiae deletion strains, locus YLR357W, strain rsc2, active compounds read low 0.967 | S. cerevisiae deletion strains, locus YLR370C, strain arc18, active compounds read low 0.97 | S. cerevisiae deletion strains, locus YLR371W, strain rom2, active compounds read low 0.999 | S. cerevisiae deletion strains, locus YLR384C, strain iki3, active compounds read low 0.986 | S. cerevisiae deletion strains, locus YLR418C, strain cdc73, active compounds read low 1 | S. cerevisiae deletion strains, locus YML016C, strain PPZ1, active compounds read low 0.993 | S. cerevisiae deletion strains, locus YML032C, strain rad52, active compounds read low 0.992 | S. cerevisiae deletion strains, locus YML120C, strain ndi1, active compounds read low 0.967 | S. cerevisiae deletion strains, locus YML124C, strain tub3, active compounds read low 0.982 | S. cerevisiae deletion strains, locus YMR058W, strain fet3, active compounds read low 0.976 | S. cerevisiae deletion strains, locus YMR078C, strain ctf18, active compounds read low 0.982 | S. cerevisiae deletion strains, locus YMR125W, strain sto1, active compounds read low 0.944 | S. cerevisiae deletion strains, locus YMR129W, active compounds read low 0.984 | S. cerevisiae deletion strains, locus YMR205C, strain PFK2, active compounds read low 0.969 | S. cerevisiae deletion strains, locus YMR223W, strain ubp8, active compounds read low 0.985 | S. cerevisiae deletion strains, locus YMR231W, strain pep5, active compounds read low 0.986 | S. cerevisiae deletion strains, locus YMR263W, strain SAP30, active compounds read low 0.981 | S. cerevisiae deletion strains, locus YMR307W, strain GAS1, active compounds read low 1.07 | S. cerevisiae deletion strains, locus YNL067W, strain RPL9B, active compounds read low 0.964 | S. cerevisiae deletion strains, locus YNL071W, strain lat1, active compounds read low 0.976 | S. cerevisiae deletion strains, locus YNL183C, strain NPR1, active compounds read low 0.915 | S. cerevisiae deletion strains, locus YNL209W, strain ssb2, active compounds read low 0.975 | S. cerevisiae deletion strains, locus YNL233W, strain BNI4, active compounds read low 0.978 | S. cerevisiae deletion strains, locus YNL248C, strain rpa49, active compounds read low 0.969 | S. cerevisiae deletion strains, locus YNL250W, strain rad50, active compounds read low 0.97 | S. cerevisiae deletion strains, locus YNL271C, strain bni1, active compounds read low 0.995 | S. cerevisiae deletion strains, locus YNL298W, strain CLA4, active compounds read low 0.986 | S. cerevisiae deletion strains, locus YNL307C, strain MCK1, active compounds read low 0.987 | S. cerevisiae deletion strains, locus YNL322C, strain KRE1 (second series), active compounds read low 0.942 | S. cerevisiae deletion strains, locus YNR049C, strain mso1, active compounds read low 0.952 | S. cerevisiae deletion strains, locus YNR052C, strain pop2, active compounds read low 0.996 | S. cerevisiae deletion strains, locus YOL006C, strain TOP1, active compounds read low 0.928 | S. cerevisiae deletion strains, locus YOL012C, strain htz1 0.771 | S. cerevisiae deletion strains, locus YOL147C, strain pex11, active compounds read low 0.982 | S. cerevisiae deletion strains, locus YOR001W, strain rrp6, active compounds read low 0.979 | S. cerevisiae deletion strains, locus YOR061W, strain CKA2, active compounds read low 0.959 | S. cerevisiae deletion strains, locus YOR069W, strain VPS5, active compounds read low 0.994 | S. cerevisiae deletion strains, locus YOR070C, strain gyp1, active compounds read low 0.972 | S. cerevisiae deletion strains, locus YOR080W, strain dia2, active compounds read low 0.961 | S. cerevisiae deletion strains, locus YOR083W, strain WHI5, active compounds read low 0.965 | S. cerevisiae deletion strains, locus YOR106W, strain vam3, active compounds read low 0.956 | S. cerevisiae deletion strains, locus YOR136W, strain idh2, active compounds read low 0.988 | S. cerevisiae deletion strains, locus YOR144C, strain elg1, active compounds read low 0.987 | S. cerevisiae deletion strains, locus YOR184W, strain ser1, active compounds read low 0.981 | S. cerevisiae deletion strains, locus YOR231W, strain MKK1, active compounds read low 0.968 | S. cerevisiae deletion strains, locus YOR265W, strain rbl2, active compounds read low 0.973 | S. cerevisiae deletion strains, locus YOR270C, strain vph1, active compounds read low 0.927 | S. cerevisiae deletion strains, locus YOR290C, strain snf2, active compounds read low 0.971 | S. cerevisiae deletion strains, locus YOR316C, strain cot1, active compounds read low 0.978 | S. cerevisiae deletion strains, locus YPL051W, strain arl3, active compounds read low 0.982 | S. cerevisiae deletion strains, locus YPL055C, strain LGE1, active compounds read low 0.906 | S. cerevisiae deletion strains, locus YPL078C, strain atp4, active compounds read low 0.971 | S. cerevisiae deletion strains, locus YPL106C, strain sse1, active compounds read low 0.961 | S. cerevisiae deletion strains, locus YPL240C, strain hsp82, active compounds read low 0.994 | S. cerevisiae deletion strains, locus YPL256C, strain CLN2, active compounds read low 0.953 | S. cerevisiae deletion strains, locus YPR119W, strain clb2, active compounds read low 0.986 | S. cerevisiae deletion strains, locus YPR141C, strain kar3, active compounds read low 0.989 | S. cerevisiae deletion strains, locus YPR163C, strain tif3, active compounds read low 0.996 | S. cerevisiae deletion strains, locus YPR167C, strain met16, active compounds read low 0.994 | S. cerevisiae deletion strains, strain wtn01, active compounds read low 1 | S. cerevisiae strains, strain wild type, active compounds read low 0.982
